From PubChem BioAssay (NCATS)
Records with an inconclusive call do not appear. Values without a mark were called inactive. Activity calls are given as the source filed them. Calls follow the shape of the dose curve; as a rule, active = well fitted cell-killing curve with a large enough effect; inconclusive = small, poorly fitted or top-dose-only effect; inactive = flat fitted curve, though single readings scatter.

Experiment: HEK-293 Cancer Cell Toxicity qHTS against the NCATS CANVASS Library (AID 1347355); also: nearly all actives have a fitted effect of over 65% in size
Details: HEK-293 viability, CellTiter-Glo luminescence, 72 h; series mostly up to 46.1 µM; activity change, negative = cytotoxicity: at the top concentration
Description: Natural products and their derivatives continue to be wellsprings of nascent therapeutic potential. However, many laboratories have limited resources for biological evaluation, leaving their previously isolated or synthesized compounds largely or completely untested. To address this issue, the Canvass library of natural products was assembled (https://tripod.nih.gov/canvass), in collaboration with academic and industry researchers, for quantitative high-throughput screening (qHTS) across a diverse set of cell-based and biochemical assays. The pure (>85% purity by liquid chromatography/mass spectrometry [LC/MS]) Canvass library of 346 natural products were submitted by 45 academic laboratories and companies around the world. We collected pure natural products to circumvent deconvolution and structure elucidation due to time and resource limitations. The library was formatted into 1536-well plates and evaluated in 50 qHTS (in an 11-pnt concentration series) bioassays with broad scope of disease-relevant mechanisms. The resulting data set from 50 different assays was then systematically analyzed to identify overall trends and specific natural products with interesting biological activities. Reported herein are the results of each individual qHTS and their corresponding assay protocol. National Center for Advancing Translational Sciences (NCATS), Rockville, MD National Institute of Health (NIH), Bethesda, Maryland
Cancer Cell Toxicity COV-362, OV-KATE, OV-SAHO, UWB1.289, UWB1.289-WTBRCA1, HEK-293, HPAF-II, Panc-1005, SW1088, and U-118MG-screen protocol. 1. In a 1536 well, white solid bottom tissue culture plates (Corning 7494), corresponding cells (COV-362, OV-KATE, OV-SAHO, UWB1.289, UWB1.289-WTBRCA1, HEK-293, HPAF-II, Panc-1005, SW1088, or U-118MG) were dispensed in each well at a final concentration of 1000 cells / well (6uL volume) using the Multidrop Combi (Thermo Fisher Scientific) dispenser. 2. The plates were incubated for 4 hours at 37 degrees C/5% CO2/95% Rh. 3. Compounds were pin transferred (~23nL volume) via Wako Pin-tool (Wako Automation, Richmond VA) equipped with a 1536 pin head. The assay plates were treated with compounds in an 11-pnt concentration series with a final concentration range of […] to 85uM. 4. Bortezomib was used as a single dose control (0.5mM column 4, rows 1 - 32) at a final concentration of 1.9uM and as a 16pnt titration (1mM; 1:2 dilution; 16-points; n = 2; column 3, rows 1 - 32) with final concentration range of 0.1nM - 3.8uM. 5. The assay plates were incubated for 72 hours at 37 degrees C/5% CO2/95% Rh. 6. 3uL CellTiter-Glo detection reagent was then added to the plates (columns 2 - 48, rows 1 - 32) and incubated at room temperature for additional 15min. 7. Luminescence signal was acquired via the ViewLux plate reader (PerkinElmer) using a clear filter, 2 second exposure and 2x binning settings.
% is scaled to controls: 0 for no effect and ±100 for the full control effect; potency is read from the fitted curve at half-maximal effect.

Row | Structure (SMILES) | activity change, negative = cytotoxicity | Potency | outcome
1 | CNCCc1c[nH]c2ccccc12 | -3.87% | – | –
2 | O=C(c1ccccc1O)c1[nH]c(Cl)c(Cl)c1-n1c(C(=O)c2ccccc2O)cc(Cl)c1Cl | – | 4.18 µM (active) | –
3 | CC=C1CN(C=O)[C@H]2C[C@@H]1[C@@H](C(=O)OC)[C@@]13CCOC21Nc1ccccc13 (stereo partly specified) | -3.56% | – | –
4 | COc1ccc(C23Oc4cc(OC)cc(OC)c4[C@](O)([C@H](c4ccccc4)C2C(=O)NCCCCNC(=O)c2ccccc2)[C@@H]3O)cc1 (stereo partly specified) | – | – | inactive
5 | COc1ccc2c(c1)[nH]c1c(C)nccc12 | – | 7.62 µM (active) | –
6 | CCN1C[C@]2(C)CC[C@@H](O)[C@]34C1[C@H](C[C@H]23)C12CCC(CC14)[C@](O)(CO)[C@H]2O (stereo partly specified) | – | – | inactive
7 | COC(=O)C1=C2Nc3ccccc3[C@@]23CCN2CC(C(C)=O)C1C[C@H]23 (stereo partly specified) | -7.74% | – | –
8 | CCC(=O)CCCCC[C@@H]1NC(=O)[C@H]2CCCCN2C(=O)[C@H]([C@@H](C)CC)NC(=O)[C@H](Cc2cn(OC)c3ccccc23)NC1=O | – | 0.935 µM (active) | –
9 | C=C1[C@@H](C)[C@H]2[C@H](Cc3ccccc3)NC(=O)[C@]23OC(=O)/C=C/[C@H](O)CCC[C@@H](C)C/C=C/[C@H]3[C@@H]1O | – | 9.35 µM (active) | –
10 | C[C@@H]1CC[C@@H](c2ccoc2)N2C[C@@]3(CC[C@@H]12)CS[C@@]1(CC[C@H]2[C@H](C)CC[C@@H](c4ccoc4)N2[C@@H]1O)C3 | – | 7.43 µM (active) | –
11 | CC1=CC(=O)C2=C(C)C[C@H](O)[C@@H]3[C@H](OC(=O)[C@@H]3C)[C@@H]12 | -12.5% | – | –
12 | CN(C)Cc1c[nH]c2ccccc12 | -5.59% | – | –
13 | CO[C@@H](/C=C/CC/C=C/C(=O)O)[C@@H](O)[C@H](C)/C=C(\C)[C@@H](O)[C@H](C)C(=O)CCCC1CC(=O)NC(=O)C1 | – | – | inactive
14 | CCCC[C@@H]1CC[C@H]2CCCC(CCC)N12 (stereo partly specified) | -13.8% | – | –
15 | CCC[C@H]1CC[C@H]2[C@H](C)CCC[C@H]2N1 | 0.625% | – | –
16 | CC[N@@+]1([O-])C[C@]2(C)CC[C@@H](O)[C@@]34C5C[C@H]6CC[C@@]5(C(C[C@H]23)C41)[C@H](O)[C@@]6(O)CO (stereo partly specified) | 0.828% | – | –
17 | CO[C@@H](/C=C/CC/C=C/C(=O)O)[C@@H](O)[C@H](C)[C@@H](O)/C(C)=C/[C@H](C)C(=O)CCCC1CC(=O)NC(=O)C1 | – | – | inactive
18 | CC(=O)N[C@H]1CCN2CCC[C@H]12 | -8.6% [at 103 µM] | – | –
19 | c1ccc2c3c([nH]c2c1)CNCC3 | -5.24% | – | –
20 | NCCc1ccccc1 | – | – | inactive
21 | CCCCC[C@@H]1OC(=O)[C@@H](C)N(C)C(=O)[C@H](CCCCC)OC(=O)C(C)N(C)C(=O)[C@H](CCCCC)OC(=O)[C@@H](C)N(C)C(=O)[C@H](CCCCC)OC(=O)C(C)N(C)C1=O (stereo partly specified) | – | 4.18 µM (active) | –
22 | CNCCc1ccccc1 | -10.8% | – | –
23 | C[C@]12CC(O)C3[C@@H](CCC4C[C@@H](O)CC[C@@]43CO)[C@@]1(O)CCC2C1=CC(=O)OC1 (stereo partly specified) | -8.04% | – | –
24 | CC1=CC2CC[C@@H]3[C@@H](C)C[C@H](C)[C@@H](C1)N23 (stereo partly specified) | – | – | inactive
25 | CNCCc1ccc(O)cc1 | 0.978% | – | –
26 | C/C=C1/CN2CC[C@]34C(=Nc5ccccc53)[C@@H]2C[C@@H]1[C@H]4C(=O)OC | -5.23% [at 91.4 µM] | – | –
